Results reported in PubChem BioAssay (Tox21).
Results filed as inconclusive are left out. The source made the active and inactive calls. Unless noted, the call rests on the fitted dose curve; in most records, active means well fitted curve in the direction sought with a large enough effect in the repeat runs; inconclusive means weak or mixed curves; inactive means no such curve, though single readings can be large; an effect the other way counts as inactive or inconclusive.

Columns and labels:
[1] = molecular target: Retinoic acid receptor RXR-alpha (Homo sapiens) (UniProt P19793); assay: qHTS assay to identify small molecule agonists of the RXR signaling pathway (AID 1159527; calls by dose curve; further: nearly all actives have a fitted effect of over 35% in size; further: potency means the concentration at half of the fitted maximal effect)
Chain of Retinoic acid receptor RXR-alpha (Homo sapiens) (P19793 whole entry, looked up): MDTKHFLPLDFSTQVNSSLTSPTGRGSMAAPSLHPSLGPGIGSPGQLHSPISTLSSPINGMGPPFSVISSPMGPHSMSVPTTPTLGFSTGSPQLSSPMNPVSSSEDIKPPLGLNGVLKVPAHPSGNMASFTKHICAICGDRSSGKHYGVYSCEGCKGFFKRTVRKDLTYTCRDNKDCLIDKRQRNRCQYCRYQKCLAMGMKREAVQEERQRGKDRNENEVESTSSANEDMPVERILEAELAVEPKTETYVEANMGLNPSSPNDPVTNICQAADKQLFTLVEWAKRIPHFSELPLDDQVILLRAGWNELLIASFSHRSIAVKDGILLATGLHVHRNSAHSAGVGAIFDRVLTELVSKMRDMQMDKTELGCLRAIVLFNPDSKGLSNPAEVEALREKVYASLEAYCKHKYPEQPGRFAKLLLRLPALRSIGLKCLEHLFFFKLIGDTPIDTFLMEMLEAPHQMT
In short: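 GeneBLAzer RXR-alpha-UAS-bla HEK 293T cells in 2% charcoal-stripped FBS medium were exposed to compounds for 16 hr at 37 C in agonist mode. Beta-lactamase reporter read as 460/530 nm FRET ratio after 2 hr substrate loading.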

[2] = qHTS assay to identify small molecule agonists of the RXR signaling pathway - cell viability counter screen (AID 1159529); further: series mostly up to about 77 µM; nearly all actives have a fitted effect of over 50% in size
In short: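 RXR-alpha-UAS-bla HEK 293T cells in medium with 2% charcoal-stripped FBS were pre-incubated 5 hr, then compound-treated 16 hr at 37 C. Viability was read by CellTiter-Glo luminescence in the same wells as the beta-lactamase assay, with tetraoctyl ammonium bromide as positive control.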

[3] = qHTS assay to identify small molecule antagonists of the retinoid acid receptor (RAR) signaling pathway - cell viability counter screen (AID 1159551); further: nearly all actives have a fitted effect of over 35% in size
In short: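 Retinol-stimulated (1 uM final) C3RL4 cells, compound 6 h, 37 C; readout CellTiter-Glo luminescence (ATP) after 30 min RT incubation.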

[4] = qHTS assay to identify small molecule antagonists of the retinoic acid receptor (RAR) signaling pathway (AID 1159552; further: nearly all actives have a fitted effect of over 50% in size; further: potency means the concentration at half of the fitted maximal effect)
In short: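 Retinol signaling pathway inhibitors screened in C3RL4 RARE-luciferase reporter cells seeded overnight at 37 C, then compounds added with 1 uM (final) retinol as pathway substrate. After 6 hr at 37 C, luciferase luminescence read after 30 min at room temperature.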

[5] = qHTS assay to identify small molecule agonists of the retinoic acid receptor (RAR) signaling pathway (AID 1159553); further: potency means the concentration at half of the fitted maximal effect
In short: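 Reporter readout comes from luciferase under RARE control in C3RL4 cells; compound exposure lasts 6 hr at 37 C in 5% CO2, and luminescence is recorded following a 30 min room-temperature incubation with reagent.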

[6] = qHTS assay to identify small molecule antagonists of the estrogen related receptor (ERR) signaling pathway from Tox21 library - cell viability counter screen (AID 1224834); further: nearly all actives have a fitted effect of over 30% in size
In short: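 After 17.5 h of compound exposure at 37 C, ERR cells are incubated with CellTiter-Fluor for 30 min and fluorescence intensity serves as the viability measure.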

[7] = molecular target: Luciferin 4-monooxygenase (Photinus pyralis) (UniProt P08659); assay: qHTS assay to identify small molecule inhibitors of firefly luciferase (AID 1224835); further: nearly all actives have a fitted effect of over 25% in size; further: potency means the concentration at half of the fitted maximal effect; on activity change, negative = inhibition: series mostly up to about 120 µM
Chain of Luciferin 4-monooxygenase (Photinus pyralis) (P08659 whole entry, looked up): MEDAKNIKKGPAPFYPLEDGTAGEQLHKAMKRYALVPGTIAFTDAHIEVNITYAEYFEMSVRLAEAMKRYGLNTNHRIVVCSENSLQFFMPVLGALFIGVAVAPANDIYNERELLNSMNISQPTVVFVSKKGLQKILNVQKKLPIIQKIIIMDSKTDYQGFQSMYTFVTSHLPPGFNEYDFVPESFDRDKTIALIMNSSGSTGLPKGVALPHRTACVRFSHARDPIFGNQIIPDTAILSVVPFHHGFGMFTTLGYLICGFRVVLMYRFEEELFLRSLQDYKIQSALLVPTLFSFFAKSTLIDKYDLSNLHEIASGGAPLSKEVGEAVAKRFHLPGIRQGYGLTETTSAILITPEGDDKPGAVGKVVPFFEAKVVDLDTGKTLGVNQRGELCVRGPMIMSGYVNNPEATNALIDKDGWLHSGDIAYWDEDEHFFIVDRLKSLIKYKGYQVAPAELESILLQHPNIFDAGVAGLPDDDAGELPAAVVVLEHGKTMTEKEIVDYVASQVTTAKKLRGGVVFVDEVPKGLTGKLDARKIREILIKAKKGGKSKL
In short: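 Quantitative HTS format; KM concentrations of both substrates. Purified P. pyralis FLuc activity quantified from luminescence images.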

[8] = qHTS assay to identify small molecule agonists of the constitutive androstane receptor (CAR) signaling pathway - cell viability counter screen (AID 1224836); further: series mostly up to about 92 µM; nearly all actives have a fitted effect of over 45% in size
In short: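 HepG2 cells stably carrying hCAR and a CYP2B6-2.2kb reporter; 15-concentration compounds plus PK11195 (final 0.75 uM), 23 hr at 37 C/5% CO2. Viability read by CellTiter-Fluor fluorescence.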

[9] = qHTS assay to identify small molecule antagonists of the constitutive androstane receptor (CAR) signaling pathway - cell viability counter screen (AID 1224837); further: series mostly up to about 92 µM; nearly all actives have a fitted effect of over 45% in size
In short: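 Counter screen run in HepG2-CYP2B6-hCAR cells: 4 hr settle, compound titration (15 concentrations) with 50 nM CITCO, 23 hr at 37 C/5% CO2, CellTiter-Fluor fluorescence.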

[10] = molecular target: Nuclear receptor subfamily 1 group I member 3 (Homo sapiens) (UniProt Q14994); assay: qHTS assay to identify small molecule antagonists of the constitutive androstane receptor (CAR) signaling pathway (AID 1224838);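 further: HepG2 cells stably expressing hCAR with CYP2B6 luciferase reporter stimulated by CITCO; nearly all actives have a fitted effect of over 40% in size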; further: potency means the concentration at half of the fitted maximal effect
Chain of Nuclear receptor subfamily 1 group I member 3 (Homo sapiens) (Q14994 whole entry, looked up): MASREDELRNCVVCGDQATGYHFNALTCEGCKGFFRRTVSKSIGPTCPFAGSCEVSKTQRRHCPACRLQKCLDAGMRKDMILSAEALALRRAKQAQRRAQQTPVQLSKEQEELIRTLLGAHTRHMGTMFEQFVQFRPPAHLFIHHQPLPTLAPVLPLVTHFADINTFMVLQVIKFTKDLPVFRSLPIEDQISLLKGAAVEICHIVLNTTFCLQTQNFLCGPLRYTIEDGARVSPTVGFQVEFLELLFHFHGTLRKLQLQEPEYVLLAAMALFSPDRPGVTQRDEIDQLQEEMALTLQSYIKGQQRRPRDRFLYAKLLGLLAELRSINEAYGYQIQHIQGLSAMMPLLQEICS
In short: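 Cell line: HepG2 double-stable for hCAR and CYP2B6-2.2kb reporter. Agonist: CITCO, 50 nM final. Compounds: 15 concentrations, 24 h, 37 C. Detection: ONE-Glo luminescence.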

[11] = molecular target: Nuclear receptor subfamily 1 group I member 3 (Homo sapiens) (UniProt Q14994); assay: qHTS assay to identify small molecule agonists of the constitutive androstane receptor (CAR) signaling pathway (AID 1224839); further: nearly all actives have a fitted effect of over 15% in size; further: potency means the concentration at half of the fitted maximal effect;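 on activation: HepG2 cells stably carrying human CAR and a CYP2B6 luciferase reporter; series mostly up to about 92 µM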
In short: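 HepG2 cells stably co-transfected with hCAR and a CYP2B6-2.2kb luciferase reporter; compounds at 15 concentrations with 0.75 uM PK11195 present. After 24 hr at 37 C, luciferase read by ONE-Glo luminescence.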

[12] = qHTS assay to identify small molecule antagonists of the estrogen related receptor signaling pathway with the pleiotropic PPARgamma coactivator (PGC) from Tox21 10K library - cell viability counter screen (AID 1224840; active means well fitted cell-killing curve with a large enough effect in the repeat runs, not every such curve was filed as active; further: nearly all actives have a fitted effect of over 40% in size)
In short: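 Following seeding of 2,000 PGC/ERR cells/well and 6 hours' incubation, test compounds were delivered in DMSO. The plates then sat 17.5 hours at 37 C before a fluorogenic live-cell protease reagent (CellTiter-Fluor) was read after 30 min.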

[13] = qHTS assay to identify small molecule antagonists of the estrogen related receptor signaling pathway with the pleiotropic PPARgamma coactivator (PGC) from Tox21 10K library (AID 1224841; call rule not given here; further: series mostly up to about 92 µM; actives are mostly falling curves and most rising ones were filed inactive; nearly all actives have a fitted effect of over 50% in size)
In short: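 qHTS antagonist format: PGC/ERR cells, 2k/well, compound in DMSO by pin transfer after 6 h attachment, 18 h treatment at 37 C, One-Glo luminescence read at 30 min.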

[14] = qHTS assay to identify small molecule agonists of the estrogen related receptor signaling pathway with the pleiotropic PPARgamma coactivator (PGC) from Tox21 10K library (AID 1224842); further: nearly all actives have a fitted effect of over 15% in size
In short: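 PGC/ERR reporter cells (NTP line) were seeded 2,000 per well, rested 6 h at 37 C/5% CO2, then pin-dosed with compounds in DMSO for 18 h at 37 C; luciferase read by One-Glo luminescence after 30 min at room temperature.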
On the % scale 0 is the no-effect control and ±100 the full control effect.

CC(C(=O)O)c1ccc(C(=O)c2cccs2)cc1 (centres undefined)
inactive: Potency [1] | Potency [2] | Potency [3] | Potency [4] | Potency [5] | Potency [6] | Potency [7] | Potency [8] | Potency [9] | Potency [10] | Potency [11] | Potency [12]

CCNc1nc(N)nc(Cl)n1
inactive: Potency [2] | Potency [3] | Potency [5] | Potency [6] | Potency [7] | Potency [8] | Potency [9] | Potency [11] | Potency [12] | Potency [13] | Potency [14]
active: Potency [1] 5.49 µM | Potency [4] 21.7 µM | Potency [10] 24.3 µM

CCCCCCCCCCCCCOC(=O)CCSCCC(=O)OCCCCCCCCCCCCC
inactive: activation [1] 4.41% [at 15.8 µM] | activity change, negative = cytotoxicity [2] 10.7% [at 15.8 µM] | activity change, negative = cytotoxicity [3] 3.2% [at 19 µM] | activity, negative = inhibition [4] -11.1% [at 19 µM] | Potency [5] | viability change, negative = cytotoxic [6] -0.449% [at 19 µM] | activity change, negative = inhibition [7] -2.08% [at 23.6 µM] | viability change, negative = cytotoxic [8] -3.39% [at 19 µM] | activity change, negative = cytotoxicity [9] -3.13% [at 19 µM] | activation [11] -0.548% [at 19 µM] | viability change, negative = cytotoxic [12] 0.0068% [at 19 µM]

c1ccc(CNc2ncnc3c2ncn3C2CCCCO2)cc1 (centres undefined)
active: Potency [5] 4.33 µM | Potency [7] 39.9 µM | Potency [11] 9.69 µM
inactive: Potency [1] | Potency [2] | Potency [3] | Potency [4] | Potency [6] | Potency [8] | Potency [9] | Potency [10] | Potency [12]

CC[C@@H](CO)NCCN[C@@H](CC)CO
inactive: Potency [1] | Potency [2] | Potency [3] | Potency [4] | Potency [5] | Potency [6] | Potency [7] | Potency [8] | Potency [9] | Potency [10] | Potency [11] | Potency [12] | Potency [13] | Potency [14]

Cc1ccc2c(c1)CCCN2
inactive: Potency [1] | Potency [2] | Potency [3] | Potency [4] | Potency [5] | Potency [6] | Potency [7] | Potency [8] | Potency [9] | Potency [10] | Potency [12]

CCO[Si](C)(CCCOCC1CO1)OCC (centres undefined)
inactive: Potency [1] | Potency [2] | Potency [3] | Potency [4] | Potency [5] | Potency [6] | Potency [7] | Potency [8] | Potency [9] | Potency [10] | Potency [11] | Potency [12] | Potency [13] | Potency [14]

Oc1cccc2[nH]ccc12
inactive: Potency [1] | Potency [2] | Potency [3] | Potency [4] | Potency [5] | Potency [6] | Potency [8] | Potency [9] | Potency [11] | Potency [12]

CC1=CC[C@@]23C[C@@H]1C(C)(C)[C@@H]2CC[C@H]3C
inactive: Potency [1] | Potency [2] | Potency [3] | Potency [4] | Potency [5] | Potency [6] | Potency [7] | Potency [8] | Potency [11] | Potency [12]

CCN(CC)C(=O)N1CCN(C)CC1
inactive: Potency [1] | Potency [2] | Potency [3] | Potency [4] | Potency [5] | Potency [6] | Potency [7] | Potency [8] | Potency [9] | Potency [12] | Potency [14]
